Records with an inconclusive call do not appear. Active and inactive are the calls of the source. Unless noted, calls come from the whole dose curve; as a rule, active = well fitted curve in the direction sought with a large enough effect in the repeat runs; inconclusive = weak or mixed curves; inactive = no such curve, though single readings can be large; an effect the other way counts as inactive or inconclusive.
Legend:
[1] = biological target: Thyrotropin receptor (Homo sapiens) (UniProt P16473); assay: qHTS assay to identify small molecule agonists of the thyroid stimulating hormone receptor (TSHR) signaling pathway (AID 1224843; calls by dose curve; note: nearly all actives have a fitted effect of over 45% in size)
Sequence of Thyrotropin receptor (Homo sapiens) (P16473 whole entry, looked up): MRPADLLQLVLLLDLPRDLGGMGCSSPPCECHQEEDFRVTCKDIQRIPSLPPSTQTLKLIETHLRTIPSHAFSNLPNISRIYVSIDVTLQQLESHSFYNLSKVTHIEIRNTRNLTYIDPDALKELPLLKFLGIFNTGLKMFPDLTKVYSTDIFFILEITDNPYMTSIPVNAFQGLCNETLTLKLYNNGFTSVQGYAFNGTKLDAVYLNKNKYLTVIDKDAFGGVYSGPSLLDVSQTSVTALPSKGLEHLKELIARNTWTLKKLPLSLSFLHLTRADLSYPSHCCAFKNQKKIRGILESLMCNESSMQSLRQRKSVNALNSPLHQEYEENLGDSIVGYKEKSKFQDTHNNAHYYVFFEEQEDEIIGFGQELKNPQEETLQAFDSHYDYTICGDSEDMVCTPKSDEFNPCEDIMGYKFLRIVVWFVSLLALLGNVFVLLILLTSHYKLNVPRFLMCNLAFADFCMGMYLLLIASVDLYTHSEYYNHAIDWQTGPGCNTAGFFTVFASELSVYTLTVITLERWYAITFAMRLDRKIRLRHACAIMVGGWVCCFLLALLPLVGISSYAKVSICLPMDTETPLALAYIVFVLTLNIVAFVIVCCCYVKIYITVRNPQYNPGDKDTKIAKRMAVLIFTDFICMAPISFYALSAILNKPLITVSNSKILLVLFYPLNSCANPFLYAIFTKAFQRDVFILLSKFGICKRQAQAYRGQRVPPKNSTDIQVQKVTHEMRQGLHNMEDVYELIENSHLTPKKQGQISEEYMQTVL
Method in brief: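 HEK293/TSHR, 800 cells/well; cpd 30 min RT; add cAMP-d2 + anti-cAMP-cryptate, 1 h RT; fluorescence read on plate reader. 15-pt titration, n=3.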

[2] = qHTS assay to identify small molecule agonists of the hypoxia (HIF-1) signaling pathway - cell viability counter screen (AID 1224844; calls by dose curve; note: nearly all actives have a fitted effect of over 50% in size)
Method in brief: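 Cytotoxicity measured by CellTiter-Glo ATP luminescence in the wells also read for beta-lactamase signal. Cells were HRE-bla ME-180 (2,000/well, 0.5% dialyzed FBS), exposed to compounds for 17 h at 37C.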

[3] = qHTS assay to identify small molecule agonists of H2AX (AID 1224845; active = well fitted activation curve with a large enough effect in the signal ratio in the repeat runs, not every such curve was filed as active; the % refers to the signal ratio)
Method in brief: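 Wild-type CHO-K1 cells, plated overnight, exposed 3hr at 37C to 15 concentrations (0.76% DMSO final). Lysed, then HTRF anti-pH2AX (S139) cryptate and anti-H2AX-d2 antibodies, 24 hr room temperature; 665/620 nm emission read.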

[4] = qHTS assay to identify small molecule agonists of the hypoxia (HIF-1) signaling pathway (AID 1224846; active = well fitted activation curve with a large enough effect in the signal ratio in the repeat runs, not every such curve was filed as active; the % refers to the signal ratio)
Method in brief: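 Compounds added to ME-180 cells carrying hypoxia-response-element beta-lactamase reporter (0.5% dialyzed FBS, 5 h preplating), 17 h at 37C; agonist activity detected by CCF4-AM B/G FRET read-out.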

[5] = qHTS assay to identify small molecule agonists of H2AX - cell viability counter screen (AID 1224847; calls by dose curve; note: top concentration of the series differs between compounds; nearly all actives have a fitted effect of over 30% in size)
Method in brief: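 After overnight plating of 1000 CHO-K1 cells per well, a 15-concentration compound series was applied for 3 hr at 37C. Luminescence from CellTiter-Glo, read following 30 min at room temperature, reflected cell viability.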

[6] = qHTS RealTime-Glo MT Cell Viability Assay in HepG2 cells - 24 hour (AID 1224867); note: nearly all actives have a fitted effect of over 50% in size
Method in brief: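 Tox21 10K library screened in qHTS format on HepG2 cells carrying RealTime-Glo reagents. Compounds were added after a 5 h preincubation, and the luminescent signal from continuous culture was measured repeatedly during 40 h treatment.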

[7] = qHTS RealTime-Glo MT Cell Viability Assay in HEK293 cells - 32 hour (AID 1224868); note: nearly all actives have a fitted effect of over 50% in size; note: potency is the fitted concentration of half-maximal effect
Method in brief: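 Luminescence generated by NanoLuc from substrate produced by living HEK293 cells served as the viability signal. Each value reflects the reading at its stated time point during continuous 40 h compound exposure at 37 C.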

[8] = A CellTox Green Cytotoxicity Assay to monitor cytotoxicity in HEK293 cells - 0 hour (AID 1224869); note: nearly all actives have a fitted effect of over 50% in size
Method in brief: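 Fluorescence from a DNA-binding dye excluded by viable cells was measured repeatedly in the same HEK293 wells (600 cells/well) during continuous compound exposure at 37 C. Each assay gives one read point: 0, 8, 16, 24, 32 or 40 h.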

[9] = qHTS assay to identify small molecule antagonists of the estrogen related receptor (ERR) signaling pathway from Tox21 library (AID 1224848); note: nearly all actives have a fitted effect of over 50% in size
Method in brief: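 Compounds dissolved in DMSO are pin-transferred onto ERR reporter cells (2,000 per well) that have settled for 6 h at 37 C. Plates then incubate 18 h at 37 C before ONE-Glo luciferase reagent and a luminescence read 30 min later.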

[10] = qHTS assay to identify small molecule agonists of the estrogen related receptor (ERR) signaling pathway from Tox21 library (AID 1224849; calls by dose curve; note: nearly all actives have a fitted effect of over 15% in size); conditions: ERR reporter cell line, ONE-Glo luciferase, 18 h; at 92.4 µM (top of the series) unless noted
Method in brief: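 Luminescent agonist read-out (One-Glo, 30-minute room-temperature incubation) following 18-hour compound treatment at 37 C of the ERR cell line, which had been plated 6 hours before dosing.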
% is set by controls: 0 for no effect and ±100 for the full control effect.

CCCCCCCCCCCC(=O)OCC
inactive: Potency [1] | Potency [2] | Potency [3] | outcome [4] | Potency [5] | outcome [6] | Potency [7] | Potency [8]

Cc1cc(C)c(C)c(O)c1
inactive: Potency [1] | Potency [2] | Potency [3] | outcome [4] | Potency [9] | activity change, positive = activation [10] 1.16% | outcome [6] | Potency [7] | Potency [8]

CC1(C)[C@@H]2CC[C@]3(C2)[C@@H]1C(=O)CCC3(C)C
inactive: Potency [1] | Potency [2] | Potency [3] | outcome [4] | Potency [5] | outcome [6] | Potency [7] | Potency [8]

CCOc1ccccc1O
active: Potency [7] 1.74 µM
inactive: Potency [1] | Potency [2] | Potency [3] | outcome [4] | Potency [5] | outcome [6] | Potency [8]

C=CC(O)CCCCC (stereo not drawn)
inactive: Potency [1] | Potency [2] | Potency [3] | outcome [4] | Potency [5] | outcome [6] | Potency [7] | Potency [8]

COc1cccc([C@H](O)C2CCN(CCc3ccc(F)cc3)CC2)c1OC
inactive: Potency [1] | Potency [2] | Potency [3] | outcome [4] | Potency [5] | outcome [6] | Potency [8]

Cc1ccc(S(=O)(=O)NC(=O)NC2CCCC2)cc1
inactive: Potency [1] | Potency [2] | Potency [3] | outcome [4] | Potency [5] | outcome [6] | Potency [7] | Potency [8]

OCCCO
inactive: Potency [1] | Potency [2] | Potency [3] | outcome [4] | Potency [5] | outcome [6] | Potency [7] | Potency [8]

Cc1cc(C)n(CO)n1
inactive: Potency [1] | Potency [2] | Potency [3] | outcome [4] | Potency [5] | outcome [6] | Potency [7] | Potency [8]

CCn1nc(Cc2ccccc2)cc1C1CCN(C[C@H]2C[C@H](N(C)[C@@H](C(=O)O)C(C)C)C[C@@H]2c2cccc(F)c2)CC1
inactive: Potency [1] | Potency [2] | Potency [3] | outcome [4] | Potency [5] | outcome [6] | Potency [8]

C1CCN(CN2CCCCC2)CC1
inactive: Potency [1] | Potency [2] | Potency [3] | outcome [4] | Potency [5] | outcome [6] | Potency [7] | Potency [8]

CCCCCO
inactive: Potency [1] | Potency [2] | Potency [3] | outcome [4] | Potency [9] | activity change, positive = activation [10] -0.565% | outcome [6] | Potency [7] | Potency [8]

CCCC1CCOC(C)S1 (stereo not drawn)
inactive: Potency [1] | Potency [2] | Potency [3] | outcome [4] | Potency [5] | outcome [6] | Potency [7] | Potency [8]

O=C(NC1CCN(CCc2c[nH]c3ccccc23)CC1)c1ccccc1
active: Potency [7] 7.56 µM
inactive: Potency [1] | Potency [2] | Potency [3] | outcome [4] | Potency [5] | outcome [6] | Potency [8]

CCCCCCC/C=C/C=O
inactive: Potency [1] | Potency [2] | Potency [3] | outcome [4] | Potency [5] | outcome [6] | Potency [7] | Potency [8]

CC(=O)c1ccc(Cl)c(Cl)c1Cl
inactive: Potency [1] | Potency [2] | Potency [3] | outcome [4] | Potency [5] | outcome [6] | Potency [7] | Potency [8]

O=[N+]([O-])c1cccc(I)c1
inactive: Potency [1] | Potency [2] | Potency [3] | outcome [4] | Potency [5] | outcome [6] | Potency [7] | Potency [8]

Cc1cccc(C)c1NC(=O)CN1CCCC1
inactive: Potency [1] | Potency [2] | Potency [3] | outcome [4] | Potency [5] | outcome [6] | Potency [7] | Potency [8]

C[C@H]1C[C@H]2[C@@H]3CCC4=CC(=O)C=C[C@]4(C)[C@@]3(F)[C@@H](O)C[C@]2(C)[C@@]1(O)C(=O)COP(=O)(O)O
inactive: Potency [1] | Potency [2] | Potency [3] | outcome [4] | Potency [5] | outcome [6] | Potency [7] | Potency [8]

CCCCCCCCNC
inactive: Potency [1] | Potency [2] | Potency [3] | outcome [4] | Potency [5] | outcome [6] | Potency [7] | Potency [8]

Cc1ccccc1CCO
inactive: Potency [1] | Potency [2] | Potency [3] | outcome [4] | Potency [9] | activity change, positive = activation [10] -1.5% | outcome [6] | Potency [7] | Potency [8]

CC(C)=CCCC(C)C=O (stereo not drawn)
inactive: Potency [1] | Potency [2] | Potency [3] | outcome [4] | Potency [5] | outcome [6] | Potency [7] | Potency [8]

CC(O)C(C)O (stereo not drawn)
inactive: Potency [1] | Potency [2] | Potency [3] | outcome [4] | Potency [5] | outcome [6] | Potency [7] | Potency [8]

CC(C)=CCC[C@H](C)CCO
inactive: Potency [1] | Potency [2] | Potency [3] | outcome [4] | Potency [5] | outcome [6] | Potency [7] | Potency [8]

O=C(Nc1ccc2c(c1)Cc1ccccc1-2)C(F)(F)F
inactive: Potency [1] | Potency [2] | Potency [3] | outcome [4] | Potency [5] | outcome [6] | Potency [8]

CCCCCCCCCCCCCCCCC(=O)O
inactive: Potency [1] | Potency [2] | Potency [3] | outcome [4] | Potency [5] | outcome [6] | Potency [7] | Potency [8]

C/C(=C(\CCO)SS/C(CCO)=C(\C)N(C=O)Cc1cnc(C)nc1N)N(C=O)Cc1cnc(C)nc1N
inactive: Potency [1] | Potency [2] | Potency [3] | outcome [4] | Potency [9] | outcome [6] | Potency [7] | Potency [8]

COc1ccc(C(=O)c2ccc(C)cc2)c(O)c1
inactive: Potency [1] | Potency [2] | Potency [3] | outcome [4] | Potency [9] | outcome [6] | Potency [8]

From PubChem BioAssay (Tox21)
